From PubChem BioAssay AID2235 (The Scripps Research Institute Molecular Screening Center, 2010) come the findings set out here.

What is called inhibition is the drop in the measured response relative to a control, in per cent.

Molecules are shown by their SMILES. Out of some 320,000 compounds screened, about 2,800 (0.88%) were called active.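 How the source made its calls: active means inhibition above the mean inhibition of all tested compounds plus 3 SD, computed separately for each screening campaign (cut at about 15% in these data); inactive means the rest.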 This excerpt belongs to a sample that is enriched for actives.

Sequence of Serine/threonine-protein phosphatase PP1-alpha catalytic subunit (Homo sapiens) (P62136 whole entry, looked up): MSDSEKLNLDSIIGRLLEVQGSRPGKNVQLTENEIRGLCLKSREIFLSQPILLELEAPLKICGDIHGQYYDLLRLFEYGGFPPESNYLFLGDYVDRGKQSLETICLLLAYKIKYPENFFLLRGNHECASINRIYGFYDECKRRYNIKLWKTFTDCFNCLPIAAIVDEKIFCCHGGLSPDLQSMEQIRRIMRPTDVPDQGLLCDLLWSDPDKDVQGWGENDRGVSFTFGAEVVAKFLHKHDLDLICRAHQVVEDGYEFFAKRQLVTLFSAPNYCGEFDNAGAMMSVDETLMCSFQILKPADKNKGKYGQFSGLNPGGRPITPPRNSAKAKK

The assay has as its target Serine/threonine-protein phosphatase PP1-alpha catalytic subunit (Homo sapiens) (UniProt P62136). Briefly: PP1-alpha phosphatase inhibitors, primary screen, counter-screen for PP5 inhibitor project, biochemical, fluorescence, OMFP substrate, single point (AID 2235). Conditions: purified PP1alpha, at 6.7 µM, active compounds read high. In general terms: The purpose of a counterscreen is to sort out artefacts and off-target activity.
Regarding `CN(C)/C=C(/C(=O)c1ccc(Cl)cc1)S(=O)(=O)c1ccccc1`, the inhibition was 0.05% (inactive). As to `CCc1ccc(-c2nn(-c3ccccc3C)cc2C(=O)N2CCN(C3CCS(=O)(=O)C3)CC2)cc1` (stereo unspecified), the inhibition was -1.65% (inactive). Next, `O=C(NNC(=O)C(O)c1ccccc1)NC1CCCCC1` (stereo unspecified): -1.2% (inactive).

As for `COc1ccc(CCNC(=O)C2CC3Cn4c(nc5cc(C)c(C)cc54)C3N2C)cc1` (stereo unspecified), the inhibition was -2.39% (inactive). For `CCOC(=O)c1cc(-c2ccc(F)cc2)n(CC(=O)NCc2ccccn2)c1C` the value was -3.29% (inactive); for `CN(C)c1nc(Nc2ccc(Cl)c(Cl)c2)nc(N(C)C)n1`, 0.07% (inactive). Regarding `COc1ccc2nc(Nc3nc(-c4ccncc4)cs3)sc2c1`, the inhibition was 15.7% (active). For `Cc1cccc2cc(CN(Cc3ccc4c(c3)OCO4)Cc3nnnn3C3CCCC3)c(=O)[nH]c12` the value was -2.51% (inactive); for `CCOc1cc(N2CCOCC2)c(OCC)cc1NC(=O)COc1cccc2cccnc12`, 2.8% (inactive).

In the case of `O=C(COC(=O)Cc1ccccc1F)NNC(=O)c1ccc(Cl)cc1`, the inhibition was -4.59% (inactive). Regarding `C#CCOCCOCCOCCNc1nc(N2CCN(C(=O)CCCCCCCCCCNC(=O)Cn3cc(CCCCCN)nn3)CC2)nc(N2CCN(C(=O)CCCCCCCCCCNC(=O)[C@H](CO)n3cc(CCCSC)nn3)CC2)n1`, the inhibition was 64.7% (active). Next, `C=CCN(CC=C)S(=O)(=O)c1ccc(C(=O)Nc2sc3c(c2C(N)=O)CCCCC3)cc1`: -0.71% (inactive); `COCC(=O)Nc1c(I)c(C(=O)NCC(O)CO)c(I)c(C(=O)N(C)CC(O)CO)c1I` (stereo unspecified): -5.4% (inactive). Turning to `CN1CCN(CCCNC(=O)c2ccc(/C=C3\Oc4ccccc4N(Cc4ccc(Cl)cc4)C3=O)cc2)CC1`, the inhibition is 25.6% (active). Take `O=C(COC(=O)c1ccc(Oc2ccccc2)cc1)Nc1nnc(-c2ccccc2)o1`: the inhibition was 23.5% (active). `Cc1cc(C)n(C(=O)c2ccc(S(=O)(=O)N3CCCC3)cc2)n1`: the inhibition was 2.03% (inactive). As for `Cc1ccc(OCC(=O)N2CCN(S(=O)(=O)c3ccc(Cl)s3)CC2)cc1C`, the inhibition is 2.28% (inactive). For the compound `O=C(CSc1ccccc1F)NC1CCS(=O)(=O)C1` (stereo unspecified), the inhibition was -3.59% (inactive). For `COc1ccc(C2=NS(=O)(=O)N(C)C(C(=O)NC(C)c3ccccc3)=C2)cc1` (stereo unspecified) the value was -1.27% (inactive); for `Cc1c(NC(=O)CN2C(=O)C(=O)N(Cc3ccccc3)C2=O)c(=O)n(-c2ccccc2)n1C`, -2.42% (inactive). As for `Cc1cc2oc(=O)cc(CN3CCN(S(=O)(=O)c4cccs4)CC3)c2cc1C(C)C`, the inhibition is -3.33% (inactive). On to `C/C(CC(O)(/C=N/O)c1ccccc1)=N\O` (stereo unspecified), for which the inhibition was 31.4% (active). As for `COc1cc(S(=O)(=O)Nc2ncn[nH]2)ccc1Cl`, the inhibition was -0.04% (inactive).

On to `Cc1sc(NC(=O)C2C3CCC(O3)C2C(=O)O)c(C(=O)OC(C)C)c1-c1ccc(Cl)cc1` (stereo unspecified), for which the inhibition is 10.9% (inactive). Next, `COc1ccc(NC(=O)CSc2nnc(-c3ccccc3F)n2C2CC2)cc1S(N)(=O)=O`: -2.33% (inactive); `COc1ccccc1NC(=O)CSc1nc2sc3c(c2c(=O)n1-c1ccccc1)CCN(C)C3`: 21.4% (active). Regarding `Cc1ccc2c(CN3CCN(S(=O)(=O)c4ccccc4C(F)(F)F)CC3)cc(=O)oc2c1`, the inhibition is 16.8% (active). For `CCNC(=O)NC(=O)C(C)OC(=O)c1cc(S(=O)(=O)N2CCCCCC2)ccc1OC` (stereo unspecified), the inhibition was 1.67% (inactive). In the case of `O=C(NCCN1CCOCC1)c1cc(-c2cccs2)nc2ccccc12`, the inhibition was -5.13% (inactive). For `CCC(c1nnnn1C1CCCC1)N(Cc1cccs1)Cc1cc2cccc(C)c2[nH]c1=O` (stereo unspecified) the value was 16.5% (active). On to `CCCC[C@H]1COCCS(=O)(=O)N1Cc1cccc(Cl)c1`, for which the inhibition was -6.26% (inactive).

Take `COc1ccc(C(C(=O)NC2CCCCC2)N(C(=O)Cc2c[nH]c3ccccc23)c2ccccc2)cc1OC` (stereo unspecified): the inhibition is 2.63% (inactive).

Consider `CC(=O)c1ccc(N2CCN(C(=O)C3CCN(S(=O)(=O)c4ccc5c(c4)CC(C)N5C(=O)C4CC4)CC3)CC2)cc1` (stereo unspecified), for which the inhibition was 8.74% (inactive). For `CCOc1ccc(S(=O)(=O)NCc2ccc3c(c2)OCO3)cc1C` the value was 1.37% (inactive); for `O=C(CSc1nc2ccccc2[nH]1)N/N=C/C=C\c1ccccc1[N+](=O)[O-]`, -2.41% (inactive); for `CCOc1ccc2sc(NS(=O)(=O)c3ccc(N)cc3)nc2c1`, 1.47% (inactive).

As for `COc1ccc(NS(=O)(=O)c2ccc(C)c(C(=O)NCC(c3cccs3)N3CCOCC3)c2)cc1` (stereo unspecified), the inhibition is -0.23% (inactive).

Consider `Cc1c(-c2nn(C)c(=O)c3ccccc23)oc2ccc(F)cc2c1=O`, for which the inhibition is 3.07% (inactive). For `COc1ccc(C(=NN)c2ccc(OC)cc2)cc1`, the inhibition is -2.58% (inactive). With `CCOc1ccccc1N1CN(Cc2ccccc2)CNC1=S`, the inhibition was -3.54% (inactive). Turning to `C#CCOCCOCCOCCNc1nc(N2CCN(C(=O)Cn3cc(CCCCN)nn3)CC2)nc(N2CCN(C(=O)[C@H](CCCCN)n3cc(CCC(=O)O)nn3)CC2)n1`, the inhibition was -0.58% (inactive). Next, `Oc1ccccc1C1=NN(c2ccccc2)C(c2ccccc2)C1` (stereo unspecified): 0.4% (inactive); `CC(C)(C)c1ccc(Oc2ccc(N)cc2)cc1`: 1.18% (inactive).

For the compound `NC1=NC(c2ccc([N+](=O)[O-])cc2)N(c2ccc(F)cc2)C(N)=N1` (stereo unspecified), the inhibition was 1.43% (inactive). With `CN(CCOc1ccccc1)C(=O)c1cc(-c2ccco2)nc2ccccc12`, the inhibition was 11% (inactive). In the case of `C/C(=N\NC(=O)CC(C)C)c1c(C(F)(F)F)[nH]n(-c2nc3ccccc3s2)c1=O`, the inhibition is 4.43% (inactive).

On to `O=C1N=C2SCCN2/C1=C\c1c(Cl)cccc1Cl`, for which the inhibition is 15.4% (active). Regarding `Cc1ccc(-c2nn(-c3ccccc3)cc2C(=O)NC2CCC(O)CC2)cc1` (stereo unspecified), the inhibition is -2.02% (inactive). For `Cc1cc(Nc2ccc(Br)cc2F)n2ncnc2n1` the value was -2.4% (inactive); for `C=C1c2c(Cl)ccc(O)c2C(O)=C2C(=O)[C@]3(O)C(O)=C(C(N)=O)C(=O)[C@@H](N(C)C)[C@@H]3[C@@H](O)C12` (stereo partly specified), 23.5% (active); for `Cc1cc(C)nc(-n2nc(C)cc2NC(=O)c2ccc(F)cc2F)n1`, -0.61% (inactive). `CC(=O)Nc1cccc(C(=O)OCC(=O)Nc2nnc(-c3ccccc3)o2)c1`: the inhibition is 0.85% (inactive). For the compound `O=C1NN(c2ccccc2)C(=O)/C1=C/c1ccc(-c2cccc(C(=O)O)c2)o1`, the inhibition is 5.88% (inactive). `CC(C)OC(=O)c1cc(NC(=O)C2C3CCC(O3)C2C(=O)O)cc(C(=O)OC(C)C)c1` (stereo unspecified): the inhibition is 48.8% (active). Next, `COc1ccc(NC(=O)C2C3CCC(O3)C2C(=O)O)cc1OC` (stereo unspecified): 71.5% (active); `Cc1nn(-c2ccc([N+](=O)[O-])cc2)c(N)c1-c1ccccc1`: -0.19% (inactive); `CC(C)Cn1c(N)c(C(=O)COC(=O)CN2C(=O)C3CC=CCC3C2=O)c(=O)n(C)c1=O` (stereo unspecified): -0.85% (inactive). For `COc1ccc(OC(C)C(=O)Nc2cccnc2)cc1` (stereo unspecified) the value was 3% (inactive); for `CCCN1CCN(C(=O)CCCNC(=O)c2ccc(Cl)cc2)CC1`, -3.09% (inactive); for `COc1ccc(NCCc2ccccn2)cc1`, 1.13% (inactive).

Regarding `CC(C)(C)c1ccccc1NC(=O)CN1C(=O)NC2(CCCC2)C1=O`, the inhibition is -2.93% (inactive). In the case of `Cn1c(=N)n(CC(O)c2cccs2)c2ccccc21` (stereo unspecified), the inhibition was 2.31% (inactive). Turning to `COc1ccc(C(C#N)Nc2ccc(C)cc2)cc1` (stereo unspecified), the inhibition is -2.92% (inactive). Take `O=C(COc1ccccc1Cl)N1N=C(c2cccs2)CC1c1ccco1` (stereo unspecified): the inhibition is 7.67% (inactive). Turning to `COCCNC(=O)c1ccccc1NS(=O)(=O)c1ccc(C)c([N+](=O)[O-])c1`, the inhibition is -0.54% (inactive).

On to `COC(=O)C1NN=C(C(=O)c2ccc(Br)cc2)C1c1cccc(Br)c1` (stereo unspecified), for which the inhibition is 1.62% (inactive). As for `COc1ccc(-c2ocnc2C(=O)Nc2ccc3c(c2)CCC3)cc1`, the inhibition was -2.76% (inactive). For `CCOC(=O)N1CCN(C(c2cccnc2)c2ccc3cccnc3c2O)CC1` (stereo unspecified) the value was 3.71% (inactive). For `C=CCn1c(=S)[nH]c2scc(-c3ccco3)c2c1=O` the value was 18.8% (active); for `CC(C)c1ccc(N(C(=O)c2ccco2)C(C(=O)NC2CCCC2)c2cccnc2)cc1` (stereo unspecified), 4.81% (inactive). Turning to `O=C(Nc1ccc(F)cc1)N1CCCC(c2nc3c(nnn3Cc3ccccc3Cl)c(=O)[nH]2)C1` (stereo unspecified), the inhibition is 4.93% (inactive).

For the compound `CC(C)c1cc(C(N)=O)c(NC(=O)c2cccc(COc3ccc(Br)cc3)c2)s1`, the inhibition is 6.73% (inactive). For `O=C(NC(Cc1c[nH]c2ccccc12)C(=O)O)/C(=C/c1ccco1)NC(=O)c1ccccc1` (stereo unspecified), the inhibition is -3.53% (inactive). Turning to `O=S(=O)(c1cccc(-c2cn3ccccc3n2)c1)N1CCCC1`, the inhibition was -0.43% (inactive). With `Cn1c(Nc2cccc(Cl)c2)nc2ccccc21`, the inhibition is -3.75% (inactive).

With `COc1ccccc1NS(=O)(=O)N(C)C`, the inhibition was 6.89% (inactive). Next, `Cc1cc(C)nc(N/N=C/c2c(CO)cnc(C)c2O)n1`: 1.96% (inactive); `Cc1ccc(-c2cc(C(=O)N/N=C/C=C/c3ccco3)c3ccccc3n2)cc1C`: 20% (active); `CN=C(c1ccccc1)c1c(C)cccc1C`: 2.55% (inactive).

On to `Cc1cc(-c2csc(N)n2)c(C)n1Cc1ccccc1`, for which the inhibition was 14.8% (inactive). For the compound `CCOC(=O)Cc1cc(=O)[nH]c(=O)[nH]1`, the inhibition is -3.59% (inactive).

For the compound `O=C(Nc1ccccc1N1CCN(C(=O)c2ccccc2)CC1)c1ccco1`, the inhibition was 0.05% (inactive). As to `Cc1cc(C)cc(NC(=O)Cn2cnc3c(nnn3Cc3ccc(F)cc3)c2=O)c1`, the inhibition was 8.94% (inactive). As for `CC(=O)N1CCCc2cc(S(=O)(=O)N3CCCC(C(=O)N4CCN(c5cccc(Cl)c5)CC4)C3)ccc21` (stereo unspecified), the inhibition was -0.49% (inactive).

For `COc1ccccc1C(=O)NC(=O)COC(=O)C1CC1`, the inhibition is -1.39% (inactive). Consider `Cc1ccc(Cn2nnc3c(=O)[nH]c(C4CCN(S(=O)(=O)/C=C/c5ccccc5)CC4)nc32)cc1`, for which the inhibition was 20.9% (active). For the compound `CC(=O)Nc1ccc(NC(=O)CSc2nnc(COc3ccccc3C)n2CC2CCCO2)cc1` (stereo unspecified), the inhibition was 16.9% (active). Turning to `Cc1ccc(OCC(=O)Nc2ccc(-c3nnc(-c4ccco4)o3)cc2)cc1`, the inhibition is 24.5% (active).

For `Cc1ccc(CSc2nc(-c3ccccc3)c(C#N)c(=O)[nH]2)cc1`, the inhibition is 14.2% (inactive). On to `N#Cc1ccc(C(=O)OCC(=O)NC(=O)NC2CCCCC2)cc1`, for which the inhibition was 0.62% (inactive). Turning to `CCCCn1c(SCc2ncc(-c3ccccc3)o2)nc2cc(S(N)(=O)=O)ccc21`, the inhibition is 17.9% (active).
